Compounds without any hit were thinned out: in the full panel of roughly 83,000, 20% have a hit.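 How to read the values: 0–100, growth inhibition (40 = 60% inhibited); 0, no net growth; -100 to 0, cell death (-40 = 40% of starting cells died; -100 = all dead).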 Unmarked numbers belong to inactive results. Active and inactive are the calls of the source.
These compounds were tested on HT29 colon (assay: NCI-60 one-dose screen, 48 h (100 = growth as untreated, 0 = no growth, -100 = all killed)). Conditions: 10 µM.
Experimental: Growth inhibition of the HT29 human tumor cell line is measured as a screen for anti-cancer activity. Cells are grown in 96 well plates and exposed to the test compound for 48 hours. Compounds are tested at a single concentration, which is 10^-5 M for most compounds. The reported endpoint is percent growth (GI% or GIPRCNT), where numbers from 0 - 100% represent growth inhibition, and numbers from -100% - 0 represent cell death. For example, a value of 40 represents 60% growth inhibition. A value of 0 means no net growth occurred over the course of the experiment. A value of -40 indicates 40% of cells at the beginning of the experiment died by the end of the experiment. A value of -100 means all cells are dead at the end of the experiment.
NCI-60 Human Tumor Cell Lines Screen was performed using the standard one-dose NCI protocol, which is described in more detail at https://dtp.cancer.gov/discovery_development/nci-60/default.htm.
Compounds with GIPRCNT values below 10 were considered active. Activity score was based on GIPRCNT using the following formula: […]
Score is 0 for GIPRCNT values of 100 or above, 50 for GIPRCNT values of 0, and 100 for GIPRCNT values of -100.

Compound	growth
O=C(/C=C/c1ccc(Cl)cc1Cl)c1nc2ccccc2n1Cc1ccc(Br)cc1	53.9%
O=C(/C=C/c1ccccc1Cl)c1nc2ccccc2n1Cc1ccc(F)cc1	-85.6% (active)
CC(=C\C(=O)Oc1ccc2c3c1OC1C(O)CCC4(O)C(C2)N(CC2CCC2)CCC314)/C=C1\CCCc2ccccc21 (stereo not given)	8.3% (active)
COC(=O)C[C@](O)(CCC(C)C)C(=O)O[C@@H]1C(OC)=C[C@]23CCCN2CCc2cc4c(cc2[C@H]13)OCO4	-62.1% (active)
O=C(/C=C/c1ccc(Cl)cc1)c1nc2ccccc2n1Cc1ccc(F)cc1	5.22% (active)
CC(C)N=C([Se])NC(=O)c1cccs1	27.9%
CC[C@]12C=CCN3CC[C@@]4(c5ccc(OC)cc5N(C)[C@H]4[C@@](O)(C(=O)OC)[C@@H]1OC(=O)CCCC[P+](c1ccc(OC)cc1)(c1ccc(OC)cc1)c1ccc(OC)cc1)[C@@H]32	-63.1% (active)
COC(=O)CCn1c(-c2ccc(-n3cc(-c4ccc(O[C@H]5O[C@@H]6OC7(C)CC[C@H]8[C@H](C)CC[C@@H]([C@H]5C)[C@@]68OO7)cc4)nn3)cc2)nc2ccccc21	22.5%
CCOP(=O)(OCC)C(NC(C)=O)C(=O)SCCN (stereo not given)	113%
O=C(/C=C/c1ccc(Cl)cc1Cl)c1nc2ccccc2n1Cc1ccc(F)cc1	7.3% (active)
COCCOCCOCCOc1ccc(-n2cc(CCCN(CCNc3ccnc4cc(Cl)ccc34)C(=O)CCC(=O)O[C@@H]3O[C@@H]4OC5(C)CC[C@H]6[C@H](C)CC[C@@H]([C@H]3C)[C@@]46OO5)nn2)cc1	20.6%
COc1cc2cc(C(=O)N3C[C@@H](CCl)c4c3cc(OC(=O)N3CCN(C)[C@@H]5CSSC[C@@H]53)c3ccccc43)[nH]c2c(OC)c1OC	-6.59% (active)
CC12OOC(C)(OO1)C2CCC(=O)OCCNc1ccnc2cc(Cl)ccc12 (stereo not given)	-59.8% (active)
Cc1ccc2[nH]c(=S)n(-c3ccc(F)cc3)c(=O)c2c1	107%
COP(=O)(CC(F)(F)C(F)(F)F)OC	-35.5% (active)
O=C(/C=C/c1ccc(F)cc1)c1nc2ccccc2n1Cc1ccc(F)cc1	-30.5% (active)
O=C(/C=C/c1ccco1)c1nc2ccccc2n1Cc1ccc(Br)cc1	29.3%
C[C@H]1[C@H](OC(=O)CCC(=O)N(CCCc2cn(-c3ccc(C#N)cc3)nn2)CCNc2ccnc3cc(Cl)ccc23)O[C@@H]2OC3(C)CC[C@H]4[C@H](C)CC[C@@H]1[C@@]24OO3	18.6%
CC1=C(C=O)C2=C(C)C3(CC3)[C@@](C)(O)C(=O)C2=C1	15.8%
COc1cc(OC)c(S(=O)(=O)N(CCCl)CCCl)cc1C(=O)/C=C/c1cc(OC)c(OC)c(OC)c1	-58.7% (active)

Compound	growth
CC[C@]12C=CCN3CC[C@@]4(c5ccc(OC)cc5N(C)[C@H]4[C@@](O)(C(=O)OC)[C@@H]1OC(=O)CCCC[P+](C1CCCCC1)(C1CCCCC1)C1CCCCC1)[C@@H]32	-24% (active)
C[C@H]1[C@H](OC(=O)CCC(=O)N(CCCc2cn(-c3ccc([N+](=O)[O-])cc3)nn2)CCNc2ccnc3cc(Cl)ccc23)O[C@@H]2OC3(C)CC[C@H]4[C@H](C)CC[C@@H]1[C@@]24OO3	-6.33% (active)
O=C(/C=C/c1ccc(Br)cc1)c1nc2ccccc2n1Cc1ccc(Br)cc1	-27.6% (active)
CCOC(=O)C1=C(Nc2ccccc2)C(=O)OC12C(=O)Nc1ccccc12 (stereo not given)	111%
CC(C)N=C([Se])NC(=O)c1ccccc1	12.5%
COc1cc(OC)c(S(=O)(=O)N(CCCl)CCCl)cc1C(=O)/C=C/c1ccc(C)cc1	80.7%
CC[C@]12C=CCN3CC[C@@]4(c5ccc(OC)cc5N(C)[C@H]4[C@@](O)(C(=O)OC)[C@@H]1OC(=O)CCC[P+](c1ccc(C)cc1)(c1ccc(C)cc1)c1ccc(C)cc1)[C@@H]32	-80.7% (active)
COc1ccc(OC)c(/C=C/C(=O)c2nc3ccccc3n2Cc2ccc(F)cc2)c1	-44.7% (active)
CN(C)CCc1cn(C2CCC2)c2cccc(O)c12	34.9%
CCOP(=O)(CC(F)(F)C(F)(F)F)OCC	-44.6% (active)
COc1ccc(/C=C/C(=O)c2nc3ccccc3n2Cc2ccc(Br)cc2)cc1	64.9%
CC1=C(CCC=O)C2=C(C)C3(CC3)[C@@](C)(O)C(=O)C2=C1	-56.1% (active)
C[C@H]1[C@H](OC(=O)CCC(=O)Nc2cnccn2)O[C@@H]2OC3(C)CC[C@H]4[C@H](C)CC[C@@H]1[C@@]24OO3	27.3%
CC1=C(CCC=NNC(N)=O)C2=C(C)C3(CC3)[C@@](C)(O)C(=O)C2=C1	-31% (active)
N#C[Se]CC(=O)Nc1cccc(C(F)(F)F)c1	-31.9% (active)
C=CCN=C([Se])NC(=O)c1ccc2c(c1)OCO2	96%
COC(=O)C[C@](O)(CCC(C)C)C(=O)O[C@H]1C(OC)=C[C@@]23CCCN2CCc2cc4c(cc2[C@@H]13)OCO4	-47.5% (active)
C[C@H]1[C@H](OC(=O)CCC(=O)N(CCCc2cn(-c3ccc(CN4CCOCC4)cc3)nn2)CCNc2ccnc3cc(Cl)ccc23)O[C@@H]2OC3(C)CC[C@H]4[C@H](C)CC[C@@H]1[C@@]24OO3	-12.5% (active)
O=C(NCCCCC(c1ccc(F)cc1)c1ccc(F)cc1)Nc1ccc([N+](=O)[O-])c(C(F)(F)F)c1	-11% (active)
CC(=O)Oc1ccccc1C(=O)[Se]C(=NC(C)C)NC(C)C	-57% (active)

— PubChem BioAssay (NCI)
